Measured values reported in the supplement of paper PMC6555819.

How the values were obtained:
Experiment in all cases: PBM binding z-score (relative to random genomic background probes); higher = stronger binding; sequences stand for … in GC…GCGATTGACAGCGTAGAATGAAGG
[1] = system: PPARg:RXRa DBDmut IVT, anti-RXR (DBD mutation: RXRa K156A/R161A, NR concentration 270 nM, RXRa partner concentration 90 nM)
Procedure, shortened: (§1)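 For binding z-scores, the reference was random background probes on custom Agilent 4×180K protein-binding microarrays. These arrays were incubated 1 h with ligand-free nuclear receptor dimers in PBS pH 7.4, 2% milk, 0.02% Triton X-100, 1 mM DTT, 0.2 mg/mL BSA and 0.4 mg/ml salmon testes DNA. Fluorescence was scanned after antibody detection of each partner (one per run) and regression-normalized.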

[2] = system: PPARg:RXRa IVT, anti-PPARg (NR concentration 270 nM, RXRa partner concentration 90 nM)
Procedure, shortened: as §1

[3] = system: PPARg homodimer (NR concentration 180 nM)
Procedure, shortened: as §1

[4] = system: PXR:RXRa (NR concentration 270 nM, RXRa partner concentration 90 nM)
Procedure, shortened: as §1

[5] = system: PXR homodimer (NR concentration 270 nM)
Procedure, shortened: as §1

[6] = system: RARa:RXR (NR concentration 270 nM, RXRa partner concentration 90 nM)
Procedure, shortened: as §1

[7] = system: RARa homodimer (NR concentration 270 nM)
Procedure, shortened: as §1

[8] = system: RARb:RXRa (NR concentration 270 nM, RXRa partner concentration 90 nM)
Procedure, shortened: as §1

Row | Sequence | PBM binding z-score [1] | PBM binding z-score [2] | PBM binding z-score [3] | PBM binding z-score [4] | PBM binding z-score [5] | PBM binding z-score [6] | PBM binding z-score [7] | PBM binding z-score [8]
1 | TCGAGTAGGTTACGGGGGCATTCGGGGATGAAGA | 5.16 | 5.85 | 3.02 | 3.55 | 2 | 3.36 | 0.243 | 2.54
2 | CTATGTAGGTTAAGGGGGTCATTCTGTTTGAAAG | 6.99 | 7.55 | 3.03 | 5.44 | 3.94 | 5.46 | 1.35 | 3.47
3 | CCGTGTAGGTTACGAGGGGGCATTCAGTGCGAAT | 3.52 | 4.85 | 2.84 | 5.31 | 7.2 | 3.23 | 1.33 | 2.47
4 | CGATGTAGGTTAAGGGGGTCATTCAGTTTGAAAG | 7.27 | 7.49 | 5.88 | 6.1 | 13.5 | 6.18 | 4.27 | 3.65
5 | TCGAGTAGGTAACGGGGGCATTCAGGGATGAAGA | 4.46 | 5.38 | 1.54 | 2.44 | 1.58 | 2.48 | 0.232 | 1.74
6 | CCGAGTAGGTTACGAGGGGGCATTCACTGCGAAT | 4.81 | 4.25 | 1.02 | 4.44 | 0.728 | 2.66 | 0.267 | 2.12
7 | TCGAGTAGGTTACGGGGGCATTCTGGGATGAAGA | 5.04 | 5.91 | 1.3 | 2.85 | 1.48 | 2.92 | -0.159 | 2.27
8 | CTATCTAGGTTAAGGGGGTCATTCAGTTTGAAAG | 7.65 | 7.5 | 4.89 | 6 | 13.2 | 6.07 | 2.58 | 3.68
9 | TCGAGTAGGTTGCGGGGGCATTCAGGGATGAAGA | 2.02 | 3.55 | 1.44 | 3.09 | 2.38 | 2.39 | 0.623 | 1.91
10 | CTATGTAGGTTAAGGGGGTCAATCAGTTTGAAAG | 7.42 | 7.48 | 2.63 | 5.16 | 7.48 | 5.23 | 0.971 | 3.41
11 | CTATGTAGGTTAAGGGGGTCATTGAGTTTGAAAG | 7.65 | 7.94 | 3.37 | 6.54 | 12.9 | 6.15 | 1.4 | 3.78
12 | CTATTTAGGTTAAGGGGGTCATTCAGTTTGAAAG | 6.86 | 6.59 | 5.85 | 5.9 | 12.3 | 5.84 | 2.72 | 3.71
13 | CTATGTAGGTTTAGGGGGTCATTCAGTTTGAAAG | 3.47 | 4.95 | 3.1 | 5.4 | 9.15 | 5.1 | 1.56 | 2.93
14 | TCGAGTAGGTTACGGGGGCGTTCAGGGATGAAGA | 4.48 | 5.35 | 2.99 | 2.69 | 1.81 | 2.9 | 0.56 | 2.23
15 | TCGAGTAGATTACGGGGGCATTCAGGGATGAAGA | 2.06 | 2.81 | 0.745 | 2.52 | 1.38 | 2.08 | 0.218 | 1.37
16 | TCGAGTAGGTTACGGGGGCATACAGGGATGAAGA | 5.24 | 5.71 | 3.33 | 2.97 | 1.54 | 3.27 | 0.305 | 2.65
17 | CCGAGTACGTTACGAGGGGGCATTCAGTGCGAAT | 0.709 | 1.25 | 1.37 | 3.35 | 6.19 | 2.07 | 0.384 | 1.29
18 | TCGAGTAGGATACGGGGGCATTCAGGGATGAAGA | 1.6 | 3.19 | 0.663 | 2.12 | 0.916 | 2.17 | 0.237 | 1.25
19 | CTATGTAGGTTAAGCGGGTCATTCAGTTTGAAAG | 7.52 | 7.09 | 2.08 | 3.8 | 8.04 | 3.31 | 0.415 | 2.16

Row | Sequence | PBM binding z-score [1] | PBM binding z-score [2] | PBM binding z-score [3] | PBM binding z-score [4] | PBM binding z-score [5] | PBM binding z-score [6] | PBM binding z-score [7] | PBM binding z-score [8]
20 | TCGAGTAGGTTAAGGGGGCATTCAGGGATGAAGA | 4.21 | 4.69 | 2.85 | 2.67 | 1.9 | 2.87 | 1.41 | 2.47
21 | CTATGTAGGTTAAGGGGGGCATTCAGTTTGAAAG | 7.45 | 7 | 3.9 | 4.18 | 8.89 | 2.96 | 3.91 | 3.35
22 | CCGAGTAGGTTAAGAGGGGGCATTCAGTGCGAAT | 4.47 | 4.75 | 2.41 | 4.95 | 6.8 | 2.7 | 1.37 | 2.28
23 | CCGAGTATGTTACGAGGGGGCATTCAGTGCGAAT | 1.52 | 1.95 | 1.3 | 3.07 | 4.74 | 2.27 | 0.735 | 1.15
24 | TCGAGTAGGTTACGGGGGCATTCCGGGATGAAGA | 4.92 | 5.8 | 1.57 | 3.08 | 1.1 | 3.14 | 0.0892 | 2.51
25 | TCGAGTTGGTTACGGGGGCATTCAGGGATGAAGA | 2.18 | 3.75 | 1.79 | 3.22 | 3.31 | 2.3 | 0.444 | 1.97
26 | TCCAGTAGGTTACGGGGGCATTCAGGGATGAAGA | 5.86 | 6.84 | 2.22 | 3.68 | 1.9 | 3.51 | 0.616 | 2.97
27 | CTATGTAGGTTAAGGGGGTCACTCAGTTTGAAAG | 7.55 | 7.88 | 6 | 5.64 | 10.5 | 5.73 | 3.18 | 3.61
28 | TCGAGTAGGTTTCGGGGGCATTCAGGGATGAAGA | 2.63 | 3.84 | 1.79 | 2.62 | 2.07 | 2.22 | 0.713 | 1.67
29 | TCGACTAGGTTACGGGGGCATTCAGGGATGAAGA | 5.37 | 6.51 | 2.41 | 3.59 | 2.11 | 3.47 | 0.467 | 2.91
30 | CCGAGTAGGTTACGAGGGGGCATACAGTGCGAAT | 4.86 | 4.23 | 2.45 | 4.27 | 2.55 | 3.03 | 1.01 | 2.15
31 | TAGAGTAGGTTACGGGGGCATTCAGGGATGAAGA | 5.84 | 6.92 | 2.22 | 3.17 | 2.11 | 3.35 | 1.56 | 2.85
32 | CCGAGTAGGTTACGAGGGGGCACTCAGTGCGAAT | 4.86 | 4.51 | 1.46 | 4.32 | 3.02 | 2.87 | 0.931 | 2.04
33 | CTATGTATGTTAAGGGGGTCATTCAGTTTGAAAG | 4.85 | 5.88 | 5.05 | 5.85 | 9.76 | 5.5 | 3.39 | 3.74
34 | TCGAGTAGGTTACCGGGGCATTCAGGGATGAAGA | 3.7 | 4.46 | 0.533 | 0.554 | -0.524 | 0.534 | -0.856 | 1.22
35 | CTACGTAGGTTAAGGGGGTCATTCAGTTTGAAAG | 2.95 | 4.54 | 2.77 | 5.94 | 11.4 | 6.06 | 0.985 | 3.63
36 | CCGAGTAGATTACGAGGGGGCATTCAGTGCGAAT | 0.434 | 0.871 | 0.638 | 2.73 | 3.64 | 1.79 | -0.0773 | 0.973
37 | CCGAGTAGGTTACGAGCGGGCATTCAGTGCGAAT | 4.42 | 2.97 | 0.117 | 1.73 | 0.506 | 0.0464 | -0.596 | 0.908
38 | CCGAGTAGGTTACGAGGGGGGATTCAGTGCGAAT | 5.06 | 4.91 | 2 | 3.27 | 2.11 | 2.61 | 0.858 | 1.84

Row | Sequence | PBM binding z-score [1] | PBM binding z-score [2] | PBM binding z-score [3] | PBM binding z-score [4] | PBM binding z-score [5] | PBM binding z-score [6] | PBM binding z-score [7] | PBM binding z-score [8]
39 | TCGAGTCGGTTACGGGGGCATTCAGGGATGAAGA | 1.87 | 3.65 | 1.02 | 2.5 | 0.347 | 2.15 | -0.175 | 1.71
40 | CCGAGTAGGTTACGAGGAGGCATTCAGTGCGAAT | 4.34 | 3.39 | -0.438 | 0.196 | -0.429 | 0.244 | -0.663 | 0.685
41 | CCGAGTAGGTTACGATGGGGCATTCAGTGCGAAT | 4.25 | 3.03 | -0.0463 | 0.69 | 0.101 | 0.251 | -0.659 | 1.03
42 | CTATGTAGGTTAAGGGGGTCTTTCAGTTTGAAAG | 7.13 | 7.07 | 2.14 | 2.15 | 1.64 | 1.84 | 0.701 | 1.89
43 | CTATGTAGGTTAAGGGGGTCATTCAGTTTGAAAG | 7.67 | 7.74 | 3.66 | 6.09 | 11.4 | 5.93 | 1.81 | 3.73
44 | TCGAGTAGGTTACGTGGGCATTCAGGGATGAAGA | 3.11 | 2.65 | -0.0563 | -0.044 | -0.265 | 0.41 | -0.517 | 0.704
45 | TCGAGTAGGTTACGGGAGCATTCAGGGATGAAGA | 2.84 | 3.32 | -0.122 | 0.0708 | -0.797 | 0.667 | -0.752 | 0.692
46 | TTGAGTAGGTTACGGGGGCATTCAGGGATGAAGA | 6.29 | 6.86 | 5.24 | 3.31 | 3.21 | 3.81 | 2.56 | 2.9
47 | TCGAGTAGGTTATGGGGGCATTCAGGGATGAAGA | 3.92 | 5.17 | 1.07 | 2.72 | 1.87 | 2.72 | 0.33 | 2.13
48 | CCGAGTAGGTTACGAGGGGGCATGCAGTGCGAAT | 4.44 | 4.36 | 2.26 | 4.24 | 2.63 | 2.98 | 0.865 | 2.26
49 | CTATGTCGGTTAAGGGGGTCATTCAGTTTGAAAG | 4.49 | 5.96 | 6.84 | 5.84 | 8.33 | 5.76 | 4.21 | 3.57
50 | CTATGTAGGTGAAGGGGGTCATTCAGTTTGAAAG | 7.88 | 8.11 | 2.81 | 5.89 | 9.91 | 6.01 | 0.852 | 3.52
51 | CAGAGTAGGTTACGAGGGGGCATTCAGTGCGAAT | 5.73 | 5.83 | 1.94 | 4.86 | 6.24 | 2.83 | 1.21 | 2.45
52 | TCGAGTAGCTTACGGGGGCATTCAGGGATGAAGA | 1.25 | 2.26 | 0.346 | 2.21 | 1.09 | 1.47 | -0.926 | 0.94
53 | CTATGTAGGTTAAGGGGGTCATGCAGTTTGAAAG | 7.51 | 7.75 | 4.7 | 5.74 | 8.41 | 6 | 1.78 | 3.79
54 | TCGAGTGGGTTACGGGGGCATTCAGGGATGAAGA | 4.62 | 6.37 | 1.92 | 3.59 | 2.12 | 3.12 | 1.12 | 2.46
55 | CTATGTTGGTTAAGGGGGTCATTCAGTTTGAAAG | 3.11 | 5.29 | 4.17 | 5.75 | 10.8 | 5.62 | 4.36 | 3.51
56 | TCGCGTAGGTTACGGGGGCATTCAGGGATGAAGA | 2.78 | 4.58 | 1.25 | 3.16 | 1.49 | 3.42 | 0.315 | 2.72
